Results reported in PubChem BioAssay (EPA / NIEHS).
Inconclusive results are not listed. Active and inactive are the calls of the source. Rule for the calls, unless noted: active = hit-call score of the fitted dose curve at least 0.9, where 1 is the maximum; inactive = score below 0.9.

Key:
[1] = ATG_PXRE_CIS: Attagene CIS-FACTORIAL HepG2 Assay for human Pregnane X Receptor Element (PXRE) (AID 2282957); details: HepG2 Attagene CIS-FACTORIAL PXRE reporter, mRNA; actives raise or lower the signal
Summary of the method: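 Transfect HepG2 with MRTUs (cis promoter elements); dose chemical, incubate 24 h; isolate RNA, RT with oligo(dT), PCR, 6-FAM label, HpaI cut, CE. Gain/loss fit vs DMSO.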

[2] = ATG_PPRE_CIS: Attagene CIS-FACTORIAL HepG2 Assay for human Peroxisome Proliferator-activated Response Element (PPRE) (AID 2282958); details: HepG2 PPRE cis-element reporter, Attagene transcription factor profiling; actives raise or lower the signal
Summary of the method: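 HepG2, transient MRTU transfection (cis promoter elements, endogenous TFs). 24 h dosing. RNA → oligo(dT) RT → PCR → 6-FAM primer extension → HpaI digest → CE. Bidirectional fit vs DMSO.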

[3] = ATG_RORE_CIS: Attagene CIS-FACTORIAL HepG2 Assay for human RAR-related Orphan Receptor Element (RORE) (AID 2282959); details: HepG2 Attagene cis-factorial RORE reporter, mRNA; actives raise or lower the signal
Summary of the method: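 Transient MRTU transfection of human HepG2 liver cells (FuGene 6); 24 h compound exposure; TriZol RNA, oligo(dT) RT, PCR, FAM labeling, HpaI cut, CE fragment analysis. DMSO = negative control/baseline.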

[4] = ATG_Sox_CIS: Attagene CIS-FACTORIAL HepG2 Assay for human SRY-box transcription factor (SOX) (AID 2282960); details: HepG2 Attagene cis-factorial SOX reporter, mRNA; actives raise or lower the signal
Summary of the method: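 Endogenous factor activity in human liver HepG2 cells carrying transfected cis-regulated reporter units. RNA taken 24 h post-dose, reverse-transcribed, PCR-amplified and sized by capillary electrophoresis. Gain or loss of signal fitted relative to DMSO.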

[5] = molecular target: Transcription factor Sp1 (Homo sapiens) (UniProt P08047); assay: ATG_Sp1_CIS: Attagene CIS-FACTORIAL HepG2 Assay for human Specificity Protein 1 (Sp1) (AID 2282961); details: HepG2 Sp1 cis-reporter transcription, actives raise or lower the signal
Summary of the method: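 Transient MRTU-transfected HepG2, 24 h compound exposure. Total RNA → oligo(dT) RT → PCR of reporter → 6-FAM primer extension → HpaI digest → CE. Endpoint fitted both directions vs DMSO.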

[6] = ATG_SREBP_CIS: Attagene CIS-FACTORIAL HepG2 Assay for human Sterol Regulatory Element Binding (SREBP) (AID 2282962); details: HepG2 Attagene cis-factorial SREBP reporter, mRNA; actives raise or lower the signal
Summary of the method: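 Transfected HepG2 (cis-regulated reporter library, endogenous TFs) → compound 24 h → total RNA → oligo(dT) RT → reporter-specific PCR → FAM primer extension, HpaI cut → CE fluorescence. Fit bidirectional vs DMSO.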

[7] = molecular target: Signal transducer and activator of transcription 3 (Homo sapiens) (UniProt P40763); assay: ATG_STAT3_CIS: Attagene CIS-FACTORIAL HepG2 Assay for human Signal Transducer and Activator of Transcription 3 (STAT3) (AID 2282963); details: HepG2, Attagene cis-factorial STAT3 reporter transcription; actives raise or lower the signal
Summary of the method: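 After a 24 h compound incubation, total RNA from MRTU-transfected HepG2 cells was converted to cDNA and reporter sequences PCR-amplified, labelled and profiled by capillary electrophoresis. Gain and loss of signal were referenced to DMSO.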

[8] = ATG_TA_CIS: Attagene CIS-FACTORIAL HepG2 Assay for human TA Basal Promoter (AID 2282964); details: HepG2 Attagene CIS-factorial TA basal promoter reporter; actives raise or lower the signal
Summary of the method: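 HepG2 cells transiently transfected with multiplexed cis-promoter reporter units, dosed 24 h. Reporter mRNA measured by RT-PCR, 6-FAM labelling, HpaI digestion and capillary electrophoresis; bidirectional fit versus DMSO baseline, serving as background control.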

[9] = ATG_TCF_b_cat_CIS: Attagene CIS-FACTORIAL HepG2 Assay for human T-Cell-Factor with beta-catenin (TCF/b-cat) (AID 2282965); details: HepG2 TCF/beta-catenin cis-reporter transcription, actives raise or lower the signal
Summary of the method: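 Measured: reporter mRNA in HepG2 transiently transfected with cis-promoter reporter units, 24 h after chemical addition. Fitting was bidirectional, DMSO as negative control.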

[10] = ATG_TAL_CIS: Attagene CIS-FACTORIAL HepG2 Assay for human TAL Basal Promoter (AID 2282966); details: HepG2 Attagene cis-factorial TAL promoter reporter; actives raise or lower the signal;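 note: background control endpoint measuring basal TAL promoter reporter mRNA not a specific factor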
Summary of the method: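 Fluorescence of labelled reporter cDNA fragments, resolved by capillary electrophoresis, gave the readout. Human HepG2 liver cells carried transiently transfected cis-element reporter units and were treated for 24 hours; activity was fitted bidirectionally against DMSO.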

[11] = ATG_TGFb_CIS: Attagene CIS-FACTORIAL HepG2 Assay for human Transforming Growth Factor (TGF) (AID 2282967); details: HepG2 Attagene CIS TGFb reporter, mRNA transcription; actives raise or lower the signal
Summary of the method: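 HepG2 cells transiently transfected with cis-promoter-driven multiplexed reporter units; 24 h compound exposure. Reporter mRNA measured by RT-PCR, 6-FAM labeling, HpaI digestion and capillary electrophoresis; bidirectional fit versus DMSO baseline.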

[12] = molecular target: Nuclear receptor subfamily 1 group I member 3 (Homo sapiens) (UniProt Q14994); assay: ATG_CAR_TRANS: Attagene TRANS-FACTORIAL HepG2 Assay for human Constitutive Androstane Receptor (CAR) (AID 2282969; active = hit-call score of the fitted dose curve at least 0.9, where 1 is the maximum;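 note: activators raise reporter mRNA above DMSO so AC50 marks induction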); details: HepG2 Attagene TRANS-FACTORIAL CAR reporter
Summary of the method: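 Readout is reporter mRNA induction, quantified by fluorescent primer extension and capillary electrophoresis after RT-PCR. Cells were HepG2 transiently carrying chimeric NR-Gal4 constructs with GAL4-UAS reporters, treated for 24 h; activity scored upward from DMSO.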

[13] = molecular target: X-box-binding protein 1 (Homo sapiens) (UniProt P17861); assay: ATG_Xbp1_CIS: Attagene CIS-FACTORIAL HepG2 Assay for human X-box Binding Protein 1 (XBP1) (AID 2282972); details: HepG2 XBP1 cis-element reporter, Attagene multiplex; actives raise or lower the signal
Summary of the method: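 HepG2, transient MRTU transfection (cis-promoter driven), 24 h compound exposure. Total RNA → oligo(dT) RT → PCR → 6-FAM labeling → HpaI cut → CE. Bidirectional fit vs DMSO.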

[14] = ATG_M_19_TRANS: Attagene TRANS-FACTORIAL HepG2 Assay for M19 Transcription Factor (Internal Marker) (AID 2282974; active = hit-call score of the fitted dose curve at least 0.9, where 1 is the maximum); details: HepG2 Attagene TRANS-FACTORIAL M19 internal marker reporter
Summary of the method: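 Fluorescence of 6-FAM-labelled reporter cDNA fragments, separated by capillary electrophoresis, served as the readout. These derived from HepG2 cells carrying transfected GAL4-UAS reporter units after 24 h dosing, with DMSO as negative control.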

[15] = ATG_GAL4_TRANS: Attagene TRANS-FACTORIAL HepG2 Assay for GAL4 (Internal Marker) (AID 2282976; active = hit-call score of the fitted dose curve at least 0.9, where 1 is the maximum); details: HepG2 Attagene TRANS GAL4 internal marker reporter
Summary of the method: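 First, HepG2 cells were transfected with reporter units under GAL4-UAS control. Next, they were treated with chemical for 24 h. Finally, RNA was reverse-transcribed, PCR-amplified, FAM-labelled and resolved by capillary electrophoresis, with induction scored against DMSO.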

[16] = ATG_VDRE_CIS: Attagene CIS-FACTORIAL HepG2 Assay for human Vitamin D Receptor Element (VDRE) (AID 2282968); details: HepG2 VDRE cis-reporter transcription, actives raise or lower the signal
Summary of the method: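 In transiently transfected HepG2 liver cells, gain or loss of reporter mRNA after 24 h exposure is scored relative to DMSO, using fluorescence detection by capillary electrophoresis of RT-PCR products.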

[17] = molecular target: Steroid hormone receptor ERR1 (Homo sapiens) (UniProt P11474); assay: ATG_ERRa_TRANS: Attagene TRANS-FACTORIAL HepG2 Assay for human Estrogen-Related Receptor alpha (ERRa) (AID 2282971; active = hit-call score of the fitted dose curve at least 0.9, where 1 is the maximum); details: HepG2 Attagene TRANS reporter, ERRa transactivation
Summary of the method: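 Reporter transcript induction was quantified by RT-PCR and capillary electrophoresis of FAM-labelled, HpaI-cut products after 24 h treatment of HepG2 cells carrying transiently transfected GAL4-UAS reporter units and an exogenous ERRa-Gal4 fusion; activity scored as increase over DMSO.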

[18] = molecular target: Estrogen-related receptor gamma (Homo sapiens) (UniProt P62508); assay: ATG_ERRg_TRANS: Attagene TRANS-FACTORIAL HepG2 Assay for human Estrogen-Related Receptor gamma (ERRg) (AID 2282977; active = hit-call score of the fitted dose curve at least 0.9, where 1 is the maximum;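 note: hits increase reporter signal over DMSO so potencies reflect activators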); details: HepG2 Attagene TRANS reporter, ERRg transactivation
Summary of the method: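 Transient HepG2 transfectants, 24 h compound exposure, GAL4-UAS reporter mRNA by RT-PCR/6-FAM labelling/capillary electrophoresis; positive direction vs DMSO.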

[19] = molecular target: Estrogen receptor (Homo sapiens) (UniProt P03372); assay: ATG_ERa_TRANS: Attagene TRANS-FACTORIAL HepG2 Assay for human Estrogen Receptor alpha (ERa) (AID 2282970; active = hit-call score of the fitted dose curve at least 0.9, where 1 is the maximum); details: HepG2 Attagene TRANS ERa GAL4 reporter, mRNA
Summary of the method: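 Human liver HepG2, transient transfection of multiple GAL4-UAS reporter units; TRANS format (exogenous NR-Gal4 chimera). 24 h dosing. Readout: reporter mRNA, RT-PCR, 6-FAM primer extension, HpaI digest, capillary electrophoresis. Positive direction vs DMSO.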

Measured: AC50

Transcription factor Sp1 (Homo sapiens), sequence (P08047 whole entry, looked up): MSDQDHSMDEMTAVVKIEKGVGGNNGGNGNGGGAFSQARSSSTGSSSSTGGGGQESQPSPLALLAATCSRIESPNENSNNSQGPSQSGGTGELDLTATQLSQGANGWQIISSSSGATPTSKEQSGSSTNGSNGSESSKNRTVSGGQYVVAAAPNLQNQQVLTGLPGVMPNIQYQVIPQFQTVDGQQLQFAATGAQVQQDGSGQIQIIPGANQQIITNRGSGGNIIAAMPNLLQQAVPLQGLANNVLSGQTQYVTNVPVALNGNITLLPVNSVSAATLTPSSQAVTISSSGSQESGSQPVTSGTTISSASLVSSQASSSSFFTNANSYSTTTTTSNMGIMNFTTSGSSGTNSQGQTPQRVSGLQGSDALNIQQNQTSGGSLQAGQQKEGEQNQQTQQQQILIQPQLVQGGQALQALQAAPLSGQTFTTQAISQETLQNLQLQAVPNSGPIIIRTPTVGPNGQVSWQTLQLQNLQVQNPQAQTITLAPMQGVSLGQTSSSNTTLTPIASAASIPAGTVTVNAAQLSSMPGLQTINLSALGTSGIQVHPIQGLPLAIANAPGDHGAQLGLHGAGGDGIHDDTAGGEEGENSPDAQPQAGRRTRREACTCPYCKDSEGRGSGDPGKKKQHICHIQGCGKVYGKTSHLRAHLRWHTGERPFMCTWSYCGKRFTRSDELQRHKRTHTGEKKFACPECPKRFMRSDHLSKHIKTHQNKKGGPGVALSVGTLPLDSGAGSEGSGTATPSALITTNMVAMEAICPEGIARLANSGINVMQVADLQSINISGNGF
X-box-binding protein 1 (Homo sapiens), sequence (P17861 whole entry, looked up): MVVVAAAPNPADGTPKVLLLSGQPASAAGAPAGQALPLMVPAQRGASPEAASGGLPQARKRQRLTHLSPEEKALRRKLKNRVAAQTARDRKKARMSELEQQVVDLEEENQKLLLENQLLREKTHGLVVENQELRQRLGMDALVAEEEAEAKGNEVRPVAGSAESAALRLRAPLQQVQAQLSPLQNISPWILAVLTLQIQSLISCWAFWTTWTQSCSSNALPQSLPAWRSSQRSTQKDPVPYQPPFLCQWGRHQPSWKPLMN
Nuclear receptor subfamily 1 group I member 3 (Homo sapiens), sequence (Q14994 whole entry, looked up, the tested form may be a part): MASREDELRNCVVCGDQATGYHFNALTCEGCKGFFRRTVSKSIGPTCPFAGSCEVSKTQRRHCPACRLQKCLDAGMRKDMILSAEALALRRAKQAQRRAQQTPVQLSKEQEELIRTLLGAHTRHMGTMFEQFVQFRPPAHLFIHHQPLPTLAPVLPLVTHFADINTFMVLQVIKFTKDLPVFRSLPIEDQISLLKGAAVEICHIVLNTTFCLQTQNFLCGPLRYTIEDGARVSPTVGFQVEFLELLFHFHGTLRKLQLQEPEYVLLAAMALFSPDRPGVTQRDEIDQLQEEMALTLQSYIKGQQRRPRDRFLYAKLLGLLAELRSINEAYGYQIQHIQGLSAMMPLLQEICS
Signal transducer and activator of transcription 3 (Homo sapiens), sequence (P40763 whole entry, looked up): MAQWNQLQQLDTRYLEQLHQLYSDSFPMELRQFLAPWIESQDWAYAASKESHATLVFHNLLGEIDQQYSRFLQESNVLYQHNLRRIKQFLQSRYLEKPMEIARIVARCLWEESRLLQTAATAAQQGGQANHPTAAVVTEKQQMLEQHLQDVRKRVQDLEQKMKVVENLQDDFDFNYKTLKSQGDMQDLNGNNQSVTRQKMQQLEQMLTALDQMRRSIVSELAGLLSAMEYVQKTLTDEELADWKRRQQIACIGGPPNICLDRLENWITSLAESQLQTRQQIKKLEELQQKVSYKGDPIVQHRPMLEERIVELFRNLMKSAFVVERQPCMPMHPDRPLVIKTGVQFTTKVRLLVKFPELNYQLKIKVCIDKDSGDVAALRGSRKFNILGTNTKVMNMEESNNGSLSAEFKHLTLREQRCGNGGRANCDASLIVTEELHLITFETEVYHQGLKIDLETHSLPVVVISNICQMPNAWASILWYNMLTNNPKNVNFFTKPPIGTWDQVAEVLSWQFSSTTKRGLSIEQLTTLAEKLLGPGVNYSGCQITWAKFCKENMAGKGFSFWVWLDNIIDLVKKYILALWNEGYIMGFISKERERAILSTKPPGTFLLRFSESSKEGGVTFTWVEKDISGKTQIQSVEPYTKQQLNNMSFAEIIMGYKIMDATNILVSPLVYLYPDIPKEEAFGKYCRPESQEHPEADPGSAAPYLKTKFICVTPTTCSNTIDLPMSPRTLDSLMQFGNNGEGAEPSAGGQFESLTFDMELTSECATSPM
Estrogen-related receptor gamma (Homo sapiens), sequence (P62508 whole entry, looked up, the tested form may be a part): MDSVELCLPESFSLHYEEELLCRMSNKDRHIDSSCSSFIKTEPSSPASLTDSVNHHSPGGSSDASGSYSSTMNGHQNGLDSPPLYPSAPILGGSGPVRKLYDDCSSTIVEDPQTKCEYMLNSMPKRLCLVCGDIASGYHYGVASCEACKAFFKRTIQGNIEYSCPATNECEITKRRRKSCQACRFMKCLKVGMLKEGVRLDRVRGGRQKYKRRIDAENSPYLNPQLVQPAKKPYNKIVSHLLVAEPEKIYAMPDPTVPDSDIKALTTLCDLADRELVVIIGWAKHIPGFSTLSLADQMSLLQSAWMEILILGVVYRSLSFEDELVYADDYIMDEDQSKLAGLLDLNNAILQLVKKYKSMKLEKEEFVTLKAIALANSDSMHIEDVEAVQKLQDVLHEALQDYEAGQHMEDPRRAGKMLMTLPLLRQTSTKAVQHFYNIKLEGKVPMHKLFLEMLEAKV
Estrogen receptor (Homo sapiens), sequence (P03372 whole entry, looked up, the tested form may be a part): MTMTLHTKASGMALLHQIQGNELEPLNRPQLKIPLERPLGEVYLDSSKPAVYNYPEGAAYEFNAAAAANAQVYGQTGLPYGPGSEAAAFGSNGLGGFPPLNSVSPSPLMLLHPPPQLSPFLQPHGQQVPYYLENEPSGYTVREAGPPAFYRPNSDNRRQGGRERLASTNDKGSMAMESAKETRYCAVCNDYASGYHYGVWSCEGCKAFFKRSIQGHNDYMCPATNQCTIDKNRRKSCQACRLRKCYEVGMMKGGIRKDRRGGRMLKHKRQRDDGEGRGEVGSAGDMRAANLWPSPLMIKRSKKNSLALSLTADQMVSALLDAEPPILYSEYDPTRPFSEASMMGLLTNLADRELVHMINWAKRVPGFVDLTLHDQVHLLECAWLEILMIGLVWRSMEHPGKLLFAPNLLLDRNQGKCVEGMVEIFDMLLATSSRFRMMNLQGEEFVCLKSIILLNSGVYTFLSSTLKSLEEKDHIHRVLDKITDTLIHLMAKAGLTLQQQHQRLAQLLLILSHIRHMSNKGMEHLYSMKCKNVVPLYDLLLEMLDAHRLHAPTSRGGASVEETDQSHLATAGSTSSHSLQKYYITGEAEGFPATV
Steroid hormone receptor ERR1 (Homo sapiens), sequence (P11474 whole entry, looked up, the tested form may be a part): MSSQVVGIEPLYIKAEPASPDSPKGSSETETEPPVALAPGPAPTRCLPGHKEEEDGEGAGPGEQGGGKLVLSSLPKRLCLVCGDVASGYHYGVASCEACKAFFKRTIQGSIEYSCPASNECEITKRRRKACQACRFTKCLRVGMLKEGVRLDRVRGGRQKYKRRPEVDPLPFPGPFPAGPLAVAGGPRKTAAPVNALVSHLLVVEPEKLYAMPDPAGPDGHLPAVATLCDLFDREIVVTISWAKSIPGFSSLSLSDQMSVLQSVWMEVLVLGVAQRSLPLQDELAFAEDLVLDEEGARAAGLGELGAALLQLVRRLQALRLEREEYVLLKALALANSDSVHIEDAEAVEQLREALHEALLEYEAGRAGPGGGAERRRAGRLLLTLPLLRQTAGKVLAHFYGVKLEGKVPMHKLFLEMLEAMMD

CC(C)CCCCCCCOC(=O)CCCCC(=O)OCCCCCCCC(C)C
active: [1] 100 µM
not listed: [16] | [17] | [18] | [19]
inactive: all other assays above

O=C1OC(=O)C2C3C=CC(C3)C12 (centres undefined)
not listed: [1] | [12] | [15] | [16] | [17] | [18] | [19]
inactive: all other assays above

CN(C)c1ccc(Cc2ccc(N(C)C)cc2)cc1
active: [2] 36.7 µM | [5] 100 µM | [6] 43.4 µM | [11] 130 µM | [16] 25.8 µM
not listed: [1] | [12] | [14] | [15] | [19]
inactive: all other assays above

CN(C)c1ccc(N=NS(=O)(=O)O)cc1
active: [3] 38.6 µM
not listed: [1] | [2] | [14] | [17] | [18] | [19]
inactive: all other assays above

CC(C)=CCC/C(C)=C\CO
active: [1] 7.34 µM
not listed: [2] | [12] | [15] | [17] | [18] | [19]
inactive: all other assays above

COCCOc1cc2cc(C(=O)NC3CCN(C(C)C)CC3)n(CC(=O)Nc3ccc(Cl)cn3)c2cn1
inactive: [7] | [8] | [10] | [11]
active: [4] 135 µM | [5] 100 µM | [6] 26.5 µM | [9] 108 µM | [16] 124 µM | [13] 100 µM

O=C(O)CC(O)C(=O)O (centres undefined)
not listed: [2] | [14] | [15] | [16] | [17] | [18] | [19]
inactive: all other assays above

Nc1cccc(N)c1
not listed: [2] | [12] | [15] | [16] | [17] | [18] | [19]
inactive: all other assays above

NC(=O)NO
not listed: [1] | [2] | [12] | [14] | [17] | [18] | [19]
inactive: all other assays above

O=C1CCCCCN1
not listed: [1] | [12] | [14] | [15] | [16] | [17] | [19]
inactive: all other assays above

CC[C@H]1OC(=O)[C@H](C)[C@@H](O[C@H]2C[C@@](C)(OC)[C@@H](O)[C@H](C)O2)[C@H](C)[C@@H](O[C@@H]2O[C@H](C)C[C@H](N(C)C)[C@H]2O)[C@](C)(O)C[C@@H](C)C(=O)[C@H](C)[C@@H](O)[C@]1(C)O
not listed: [2] | [12] | [14] | [15] | [17] | [18] | [19]
inactive: all other assays above

CC(=O)OC[C@H]1O[C@@](COC(C)=O)(O[C@H]2O[C@H](COC(C)=O)[C@@H](OC(C)=O)[C@H](OC(C)=O)[C@H]2OC(C)=O)[C@@H](OC(C)=O)[C@@H]1OC(C)=O
not listed: [1] | [2] | [12] | [14] | [16] | [17] | [18] | [19]
inactive: all other assays above

CCOCCO
not listed: [2] | [12] | [14] | [15] | [16] | [17] | [18] | [19]
inactive: all other assays above

COc1cccc(-c2ccc(/C=C\CN3CCCCCC3)cc2Cl)c1
active: [6] 20.5 µM | [16] 6.94 µM
not listed: [1] | [15] | [17]
inactive: all other assays above

CC[C@H]1CC[C@H](NCc2cc3c(cc2OC)[C@H]2C[C@H]2C(=O)N3C)[C@H](c2ccccc2)N1
active: [2] 75.6 µM | [5] 47.5 µM | [6] 36.6 µM | [9] 100 µM | [13] 96.6 µM
not listed: [1] | [12] | [14] | [15] | [16]
inactive: all other assays above
